According to PubChem BioAssay (Tox21):
Values without a mark were called inactive. Records with an inconclusive call do not appear. Where a call stands in place of a potency, no number is given. Active and inactive are the calls of the source. Unless noted, calls come from the whole dose curve.

How the values were obtained:
[1] = Nuclear factor erythroid 2-related factor 2/antioxidant responsive element (Nrf2/ARE) small molecule agonists: qHTS cell viability counter screen in human keratinocytes (AID 1919968; active = well fitted curve in the direction sought with a large enough effect in the repeat runs; an effect the other way counts as inactive or inconclusive; note: nearly all actives have a fitted effect of over 55% in size; note: potency is the fitted concentration of half-maximal effect)
How it was run: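 Stably transfected HaCaT (KeratinoSens), 1,500/well. Test agents in DMSO were applied for 23 h, 37 C/5% CO2. CellTiter-Fluor was incubated 1 h before the fluorescence read.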

[2] = Nuclear factor erythroid 2-related factor 2/antioxidant responsive element (Nrf2/ARE) small molecule agonists: luciferase reporter gene qHTS assay in human keratinocytes (AID 1919969); note: nearly all actives have a fitted effect of over 35% in size; note: potency is the fitted concentration of half-maximal effect
[3] = target: Gonadotropin-releasing hormone receptor (Homo sapiens) (UniProt P30968); assay: Human gonadotropin-releasing hormone receptor (GnRHR) small molecule agonists, calcium flux assay in GnRHR-HEK293 cells (AID 1920063); note: nearly all actives have a fitted effect of over 35% in size
Sequence of Gonadotropin-releasing hormone receptor (Homo sapiens) (P30968 whole entry, looked up): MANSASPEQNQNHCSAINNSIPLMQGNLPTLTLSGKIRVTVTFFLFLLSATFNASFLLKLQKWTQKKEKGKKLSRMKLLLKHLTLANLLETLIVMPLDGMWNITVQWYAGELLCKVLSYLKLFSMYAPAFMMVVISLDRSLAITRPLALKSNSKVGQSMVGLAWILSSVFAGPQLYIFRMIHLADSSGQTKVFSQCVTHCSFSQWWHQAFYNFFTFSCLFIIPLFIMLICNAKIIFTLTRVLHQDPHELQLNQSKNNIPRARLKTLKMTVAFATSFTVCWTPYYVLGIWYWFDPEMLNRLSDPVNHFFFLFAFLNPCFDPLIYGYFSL
How it was run: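 Stable human GnRHR HEK293 line. 18 h plating, then calcium dye for 1 h at 37 C. Agonist-mode compound addition from DMSO stocks; fluorescence monitored 3 min.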

[4] = target: KiSS-1 receptor (Homo sapiens) (UniProt Q969F8); assay: Human kisspeptin (KISS1R) small molecule agonists, calcium flux assay in KISS1R-HEK293 cells (AID 1920064; active = well fitted curve in the direction sought with a large enough effect in the repeat runs; an effect the other way counts as inactive or inconclusive)
Sequence of KiSS-1 receptor (Homo sapiens) (Q969F8 whole entry, looked up): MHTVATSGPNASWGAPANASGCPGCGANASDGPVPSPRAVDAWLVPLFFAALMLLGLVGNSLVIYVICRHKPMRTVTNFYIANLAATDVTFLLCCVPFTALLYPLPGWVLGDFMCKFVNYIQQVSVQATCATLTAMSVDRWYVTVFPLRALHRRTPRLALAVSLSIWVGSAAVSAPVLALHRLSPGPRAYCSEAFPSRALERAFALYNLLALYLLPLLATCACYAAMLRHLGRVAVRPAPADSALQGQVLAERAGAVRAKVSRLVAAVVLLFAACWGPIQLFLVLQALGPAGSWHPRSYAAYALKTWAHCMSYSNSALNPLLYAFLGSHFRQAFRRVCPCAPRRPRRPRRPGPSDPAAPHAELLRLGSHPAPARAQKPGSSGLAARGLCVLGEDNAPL
How it was run: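 After overnight (18 h) culture at 37 C/5% CO2, human KISS1R-HEK293 cells received calcium dye for 1 h, then test compound; emission at 540 nm (excitation 480 nm) was tracked for 3 min.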

[5] = G protein-coupled receptor (GPCR) small molecule agonists, calcium flux assay: HEK293 wild type cell line counter screen (AID 1920065)
How it was run: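 Following 18 h incubation at 37 C/5% CO2, plates got calcium dye for 1 h; compounds, ATP or DMSO were then pinned in and fluorescence followed kinetically (480/540 nm).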

[6] = p53 small molecule agonists, cell-based qHTS assay with human liver microsomes: qHTS cell viability counter screen (AID 1963579); note: nearly all actives have a fitted effect of over 45% in size; note: potency is the fitted concentration of half-maximal effect
How it was run: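 Luminescent CellTiter-Glo read-out, 30 min at room temperature, gauged cytotoxicity in p53RE-bla cells exposed 16 h at 37 C to DMSO-dissolved compounds with metabolic activation by human liver microsomes and NADPH, each 0.5 mg/mL final.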

[7] = p53 small molecule agonists, cell-based qHTS assay with rat liver microsomes: qHTS cell viability counter screen (AID 1963580); note: nearly all actives have a fitted effect of over 45% in size
How it was run: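 Counter screen for cytotoxicity under metabolic activation: rat liver microsomes and NADPH, 0.5 mg/mL final each, added with compounds to p53RE-bla HCT-116 cells; 16 h at 37 C, then ATP luminescence read.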

[8] = p53 small molecule agonists, cell-based qHTS assay: qHTS cell viability counter screen (AID 1963581); note: nearly all actives have a fitted effect of over 45% in size; note: potency is the fitted concentration of half-maximal effect
How it was run: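 qHTS counter screen: 16 h compound exposure at 37 C of p53RE-bla HCT-116 cells (4,000 per well, seeded 5 h prior), cell viability by ATP luminescence.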

[9] = p53 small molecule agonists, cell-based qHTS assay (AID 1963582; active = well fitted activation curve with a large enough effect in the signal ratio in the repeat runs, not every such curve was filed as active; the % refers to the signal ratio; note: potency is the fitted concentration of half-maximal effect)
How it was run: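 Measured: fluorescence from cleaved LiveBLAzer substrate. System: p53RE-bla cells, 16 h compound treatment at 37 C, 2 h substrate step at room temperature.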

[10] = target: 5-hydroxytryptamine receptor 2A (Homo sapiens) (UniProt P28223); assay: 5-hydroxytryptamine receptor 2A (HTR2A) small molecule antagonists, cell-based qHTS assay (AID 1963586); note: nearly all actives have a fitted effect of over 45% in size
Sequence of 5-hydroxytryptamine receptor 2A (Homo sapiens) (P28223 whole entry, looked up): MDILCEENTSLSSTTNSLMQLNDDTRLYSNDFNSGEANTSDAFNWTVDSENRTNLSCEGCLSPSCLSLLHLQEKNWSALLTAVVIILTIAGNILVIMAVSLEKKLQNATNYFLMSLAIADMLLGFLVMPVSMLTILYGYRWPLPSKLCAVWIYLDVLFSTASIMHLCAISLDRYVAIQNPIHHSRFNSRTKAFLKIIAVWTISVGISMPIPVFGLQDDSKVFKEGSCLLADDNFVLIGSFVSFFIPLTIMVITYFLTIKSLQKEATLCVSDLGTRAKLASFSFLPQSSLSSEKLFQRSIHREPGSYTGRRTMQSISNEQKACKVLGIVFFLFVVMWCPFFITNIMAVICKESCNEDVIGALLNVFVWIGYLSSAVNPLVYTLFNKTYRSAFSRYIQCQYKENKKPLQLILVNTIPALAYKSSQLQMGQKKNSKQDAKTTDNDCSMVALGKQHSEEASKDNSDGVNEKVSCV
How it was run: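 CHO cells stably expressing human HTR2A were plated for 18 h at 37 C, then loaded with calcium dye for 1 h. Compounds were preincubated 5 min at room temperature before DOI (4 nM solution) was added. Kinetic fluorescence was read for 3 min.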

[11] = target: 5-hydroxytryptamine receptor 2A (Homo sapiens) (UniProt P28223); assay: 5-hydroxytryptamine receptor 2A (HTR2A) small molecule agonists, cell-based qHTS assay (AID 1963587); note: nearly all actives have a fitted effect of over 30% in size
How it was run: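 HTR2A-CHO cells, plated 18 h at 37 C/5% CO2, dye-loaded 1 h at 37 C; compounds in DMSO added by pin tool (agonist mode). Intracellular calcium flux read as kinetic fluorescence on FDSS over 2 min at 1 s intervals.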

[12] = target: Muscarinic acetylcholine receptor M1 (Homo sapiens) (UniProt P11229); assay: Cholinergic receptor muscarinic 1 (CHRM1) small molecule antagonists, cell-based qHTS assay (AID 1963588); note: nearly all actives have a fitted effect of over 40% in size; note: potency is the fitted concentration of half-maximal effect
Sequence of Muscarinic acetylcholine receptor M1 (Homo sapiens) (P11229 whole entry, looked up): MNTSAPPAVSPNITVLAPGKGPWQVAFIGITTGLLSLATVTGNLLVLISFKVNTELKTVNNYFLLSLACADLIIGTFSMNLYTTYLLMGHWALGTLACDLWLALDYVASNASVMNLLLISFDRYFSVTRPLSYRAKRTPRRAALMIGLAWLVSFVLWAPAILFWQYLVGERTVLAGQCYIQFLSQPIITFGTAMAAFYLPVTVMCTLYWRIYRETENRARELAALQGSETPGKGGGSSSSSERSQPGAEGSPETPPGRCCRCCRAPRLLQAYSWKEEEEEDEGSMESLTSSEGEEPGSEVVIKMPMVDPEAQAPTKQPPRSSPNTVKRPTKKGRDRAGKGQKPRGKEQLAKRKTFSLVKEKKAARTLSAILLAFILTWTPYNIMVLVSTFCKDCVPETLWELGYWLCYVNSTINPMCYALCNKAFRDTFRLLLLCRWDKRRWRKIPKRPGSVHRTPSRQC
How it was run: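 Compounds were tested at 15 concentrations in three independent runs. Dye-loaded CHRM1-CHO cells were exposed 5 min at room temperature before stimulation by acetylcholine added at 50nM. Intracellular calcium was read kinetically on FDSS for 3 min.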

[13] = target: Muscarinic acetylcholine receptor M1 (Homo sapiens) (UniProt P11229); assay: Cholinergic receptor muscarinic 1 (CHRM1) small molecule agonists, cell-based qHTS assay (AID 1963589); note: nearly all actives have a fitted effect of over 35% in size
How it was run: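 Kinetic fluorescence (1 s intervals) of calcium-sensitive dye in human M1 CHO cells after compound addition; cells pre-incubated 18 h at 37 C/5% CO2 and dye-loaded 1 h.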

[14] = cAMP Responsive Elements (CRE) small molecule agonists, cell-based qHTS assay (AID 1963590)
How it was run: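 Test agents in DMSO were incubated 3 h at 37 C/5% CO2 with CRE-bla HEK 293T cells seeded 18 h earlier; LiveBLAzer B/G FRET substrate was added and read after 2 h at room temperature.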

[15] = cAMP Responsive Elements (CRE) small molecule antagonists, cell-based qHTS assay (AID 1963591; active = well fitted inhibition curve with a large enough effect in the signal ratio in the repeat runs, not every such curve was filed as active; the % refers to the signal ratio; note: potency is the fitted concentration of half-maximal effect)
How it was run: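 Reporter line CRE-bla HEK 293T in dialyzed-FBS DMEM; cells preincubated 18 h, treated 3 h with compound plus NKH477 (0.25 uM final); LiveBLAzer FRET, 2 h RT.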

[16] = target: Beta-2 adrenergic receptor (Homo sapiens) (UniProt P07550); assay: Adrenergic beta2 receptor (ADRB2) small molecule antagonists, cell-based qHTS assay (AID 1963592); note: series mostly up to about 92 µM; nearly all actives have a fitted effect of over 50% in size
Sequence of Beta-2 adrenergic receptor (Homo sapiens) (P07550 whole entry, looked up): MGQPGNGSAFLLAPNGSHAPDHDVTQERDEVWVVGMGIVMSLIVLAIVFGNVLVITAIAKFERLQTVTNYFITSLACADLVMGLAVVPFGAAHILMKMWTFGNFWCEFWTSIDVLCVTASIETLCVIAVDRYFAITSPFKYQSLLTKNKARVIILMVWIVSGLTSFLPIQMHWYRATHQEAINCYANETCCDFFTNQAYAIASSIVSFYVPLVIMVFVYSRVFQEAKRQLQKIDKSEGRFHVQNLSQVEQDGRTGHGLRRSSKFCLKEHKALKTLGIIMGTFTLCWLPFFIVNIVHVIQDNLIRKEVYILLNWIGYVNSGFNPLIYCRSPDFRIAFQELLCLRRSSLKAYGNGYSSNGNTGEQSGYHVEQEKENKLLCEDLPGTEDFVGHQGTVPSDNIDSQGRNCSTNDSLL
How it was run: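 Assay format: CHO-ADRB2 cells, 18-20hr seeding at 37C/5% CO2, then compound plus 1nM isoproterenol agonist mix for 0.5hr RT. Homogeneous time-resolved fluorescence cAMP detection after 1hr, expressed as 665/615 nm ratio.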

[17] = target: Beta-2 adrenergic receptor (Homo sapiens) (UniProt P07550); assay: Adrenergic beta2 receptor (ADRB2) small molecule agonists, cell-based qHTS assay (AID 1963593);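 note: CHO cells stably overexpressing human ADRB2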
How it was run: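 CHO cells stably over-expressing ADRB2 were plated overnight at 37C, then dosed with compounds plus a stimulation mix containing 100uM IBMX and 25uM Ro-20-1724 for 0.5hr at room temperature. cAMP was measured by HTRF competition, 1hr.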

[18] = target: D(2) dopamine receptor (Homo sapiens) (UniProt P14416); assay: Dopamine D2 receptor (DRD2) small molecule agonists, cell-based qHTS assay (AID 1963594); note: nearly all actives have a fitted effect of over 35% in size
Sequence of D(2) dopamine receptor (Homo sapiens) (P14416 whole entry, looked up): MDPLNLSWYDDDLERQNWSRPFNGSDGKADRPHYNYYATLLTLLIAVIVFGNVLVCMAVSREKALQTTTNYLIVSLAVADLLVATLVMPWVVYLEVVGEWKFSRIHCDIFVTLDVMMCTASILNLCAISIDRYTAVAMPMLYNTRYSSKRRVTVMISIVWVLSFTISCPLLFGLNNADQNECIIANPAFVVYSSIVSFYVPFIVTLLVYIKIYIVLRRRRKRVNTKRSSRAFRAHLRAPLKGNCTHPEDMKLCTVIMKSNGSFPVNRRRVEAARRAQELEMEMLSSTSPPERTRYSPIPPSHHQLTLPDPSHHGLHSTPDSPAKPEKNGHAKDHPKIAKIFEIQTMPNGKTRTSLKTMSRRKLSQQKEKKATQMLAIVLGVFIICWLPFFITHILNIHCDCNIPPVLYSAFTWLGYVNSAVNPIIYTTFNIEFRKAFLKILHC
How it was run: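 HEK293 cells stably expressing DRD2 were cultured 24 h at 37 C, then given Ro20-1724 (0.1 mM final) and compounds for 10 min at room temperature. NKH477 (200nM) was then added for 30 min. cAMP was read by HTRF.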

[19] = target: D(2) dopamine receptor (Homo sapiens) (UniProt P14416); assay: Dopamine D2 receptor (DRD2) small molecule antagonists, cell-based qHTS assay (AID 1963595; active = well fitted inhibition curve with a large enough effect in the signal ratio in the repeat runs, with a control signal flat; the % refers to the signal ratio)
How it was run: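 Stable D2 receptor HEK293 line, 24 h after seeding. Compound preincubated 10 min, then quinpirole (12 nM) with forskolin analogue NKH477 (200 nM), 30 min, room temperature. Detection by time-resolved FRET of cAMP.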

[20] = p53 small molecule agonists, cell-based qHTS assay with rat liver microsomes (AID 1963578)
How it was run: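 Rat liver microsome activation: microsomes 0.5 mg/mL, NADPH 0.5 mg/mL final; p53RE-bla cells, 16 h 37 C; LiveBLAzer readout, 2 h RT dark.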

| Compound | Potency [1] | Potency [2] | Potency [3] | Potency [4] | Potency [5] | Potency [6] | Potency [7] | Potency [8] | Potency [9] | Potency [10] | Potency [11] | Potency [12] | Potency [13] | Potency [14] | Potency [15] | Potency [16] | Potency [17] | Potency [18] | Potency [19] | Potency [20] |
| --- | --- | --- | --- | --- | --- | --- | --- | --- | --- | --- | --- | --- | --- | --- | --- | --- | --- | --- | --- | --- |
| O=C[C@@H](O)[C@H](O)[C@H](O)CO | inactive | inactive | inactive | inactive | inactive | inactive | inactive | inactive | inactive | inactive | inactive | inactive | inactive | inactive | inactive | inactive | inactive | inactive | inactive |  |
| CC(S)C(C)S (stereo not given) | inactive | inactive | inactive | inactive | inactive | inactive | inactive | inactive | inactive | inactive | inactive | inactive | inactive | inactive | inactive | inactive | inactive | inactive |  | inactive |
| CC1=CCCC(C)(C)C12CCC(C)O2 (stereo not given) | inactive | inactive | inactive | inactive | inactive | inactive |  | inactive | inactive |  | inactive | inactive | inactive | inactive |  | inactive |  | inactive |  |  |
| COc1cc(NS(=O)(=O)c2ccc(N)cc2)nc(C)n1 | inactive | inactive | inactive | inactive | inactive | inactive | inactive | inactive | inactive | inactive | inactive |  | inactive | inactive | inactive | inactive | inactive | inactive | inactive |  |
| CC(=O)OC(OC(C)=O)c1ccc([N+](=O)[O-])o1 | 62.2 µM (active) | 24.8 µM (active) | inactive | inactive | inactive |  |  |  |  |  | inactive | inactive | inactive |  |  |  |  | inactive | inactive | inactive |
| C=CC(=O)OCC(C)OCC(C)OCC(C)OC(=O)C=C (stereo not given) | 61.1 µM (active) | 24.3 µM (active) | inactive | inactive | inactive |  |  | inactive |  | inactive | inactive | inactive | inactive |  |  | inactive |  |  |  | inactive |
| O=C(OCCc1ccccc1)c1ccccc1 | inactive | 27.3 µM (active) | inactive | inactive | inactive | inactive |  | inactive | inactive | inactive | inactive |  | inactive |  |  |  | inactive | inactive | inactive |  |
| CC(=O)Oc1ccc(C2(c3ccc(OC(C)=O)cc3)Oc3ccccc3NC2=O)cc1 | inactive | inactive | inactive | inactive | inactive |  |  |  | 4.46 µM (active) | inactive | inactive |  |  | inactive |  | inactive |  | inactive |  | inactive |
| CC(C)C[C@H](NC(=O)[C@H](Cc1ccccc1)NC(=O)c1cnccn1)B(O)O | 0.596 µM (active) | 0.0422 µM (active) | inactive | inactive | inactive | 0.89 µM (active) |  | 0.707 µM (active) | 0.0141 µM (active) | inactive | inactive | inactive | inactive | inactive | 0.944 µM (active) | inactive |  | inactive | inactive |  |
| O=S(=O)(O)c1cc(I)c(O)c2ncccc12 | inactive | inactive | inactive | inactive | inactive | inactive | inactive | inactive | inactive | inactive | inactive | inactive | inactive | inactive | inactive | inactive | inactive |  | inactive |  |
| CC(=O)Oc1ccc2c(c1)CC[C@@H]1[C@@H]2CC[C@]2(C)[C@@H](O)CC[C@@H]12 | inactive | inactive | inactive | inactive | inactive | inactive | inactive | inactive | inactive | inactive | inactive | inactive | inactive | inactive | inactive | inactive |  | inactive | inactive | inactive |
| COc1cc(C(=O)OCCCN2CCCN(CCCOC(=O)c3cc(OC)c(OC)c(OC)c3)CC2)cc(OC)c1OC | inactive | inactive | inactive | inactive | inactive | inactive | inactive | inactive | inactive | inactive | inactive | 7.29 µM (active) | inactive | inactive |  |  |  | inactive | inactive | inactive |
| C[C@@H](O)C(=O)O | inactive | inactive | inactive | inactive | inactive | inactive | inactive | inactive | inactive |  |  |  |  | inactive | inactive |  |  | inactive | inactive | inactive |
| COCCOc1cc2cc(C(=O)NC3CCN(C(C)C)CC3)n(CC(=O)Nc3ccc(Cl)cn3)c2cn1 | inactive | inactive | inactive | inactive | inactive | inactive | inactive | inactive | inactive | inactive | inactive | inactive | inactive | inactive |  | inactive | inactive |  | inactive | inactive |
| C=C(C)C1CCC(C)(O)CC1 (stereo not given) | inactive | inactive | inactive | inactive | inactive | inactive | inactive | inactive | inactive | inactive | inactive | inactive | inactive | inactive | inactive |  | inactive | inactive |  | inactive |
